# Columns and labels:
# Assay in all cases: DAPPL (digital affinity profiling via proximity ligation, sequencing); 10 mM Tris-HCl pH 7.5, 50 mM NaCl, 1 mM DTT, 4% glycerol, room temperature, 30 min; GST-TFs on glutathione beads, 16-mer random dsDNA library, 0.1% formaldehyde crosslink after washing; high values mean tight binding
# [1] = molecular target: T1, FLI1 (Homo sapiens, UniProt Q01543 1-452); details: protein: recombinant; tags: N-terminal GST; dsDNA, one strand shown
# T1 sequence: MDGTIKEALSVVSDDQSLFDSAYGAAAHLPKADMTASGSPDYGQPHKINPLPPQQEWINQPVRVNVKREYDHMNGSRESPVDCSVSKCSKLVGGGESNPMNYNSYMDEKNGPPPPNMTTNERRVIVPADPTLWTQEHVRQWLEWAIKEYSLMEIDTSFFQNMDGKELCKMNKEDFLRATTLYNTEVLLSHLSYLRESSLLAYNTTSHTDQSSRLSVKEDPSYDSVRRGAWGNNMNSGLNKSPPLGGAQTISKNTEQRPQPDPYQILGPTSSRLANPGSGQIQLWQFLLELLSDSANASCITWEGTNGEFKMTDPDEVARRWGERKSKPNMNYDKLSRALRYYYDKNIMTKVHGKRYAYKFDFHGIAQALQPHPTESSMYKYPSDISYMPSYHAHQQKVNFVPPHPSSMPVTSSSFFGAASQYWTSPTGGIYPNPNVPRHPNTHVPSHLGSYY
# Outline: (§1)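 Each value of binding signal is a hexamer's read frequency for a factor divided by the same hexamer's frequency in the tag-only sample. Barcoded, bead-captured GST fusions of human transcription factors made in yeast were pooled with that sample and incubated with 200 nmole of a random double-stranded 16-mer DNA library in Tris/NaCl/DTT/glycerol buffer at room temperature for 30 min. Washing, 0.1% formaldehyde crosslinking, proximity ligation, PCR and Illumina NextSeq500 sequencing followed.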
# [2] = molecular target: T2, ELK1 (Homo sapiens, UniProt P19419 1-428); details: protein: recombinant; tags: N-terminal GST; dsDNA, one strand shown
# T2 sequence: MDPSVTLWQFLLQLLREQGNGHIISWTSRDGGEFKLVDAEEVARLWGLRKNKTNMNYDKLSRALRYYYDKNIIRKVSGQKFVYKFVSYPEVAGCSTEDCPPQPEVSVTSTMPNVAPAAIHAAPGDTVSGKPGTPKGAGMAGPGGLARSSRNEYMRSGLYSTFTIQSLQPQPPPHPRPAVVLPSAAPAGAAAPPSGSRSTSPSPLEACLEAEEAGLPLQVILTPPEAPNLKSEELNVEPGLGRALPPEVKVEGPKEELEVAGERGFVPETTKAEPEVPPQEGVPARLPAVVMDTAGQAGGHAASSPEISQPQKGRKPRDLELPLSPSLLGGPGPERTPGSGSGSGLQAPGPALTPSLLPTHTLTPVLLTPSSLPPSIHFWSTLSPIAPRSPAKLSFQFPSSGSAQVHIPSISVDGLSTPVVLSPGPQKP
# Outline: as §1
# [3] = molecular target: T3, GABPA (Homo sapiens, UniProt Q06546 1-454); details: protein: recombinant; tags: N-terminal GST; dsDNA, one strand shown
# T3 sequence: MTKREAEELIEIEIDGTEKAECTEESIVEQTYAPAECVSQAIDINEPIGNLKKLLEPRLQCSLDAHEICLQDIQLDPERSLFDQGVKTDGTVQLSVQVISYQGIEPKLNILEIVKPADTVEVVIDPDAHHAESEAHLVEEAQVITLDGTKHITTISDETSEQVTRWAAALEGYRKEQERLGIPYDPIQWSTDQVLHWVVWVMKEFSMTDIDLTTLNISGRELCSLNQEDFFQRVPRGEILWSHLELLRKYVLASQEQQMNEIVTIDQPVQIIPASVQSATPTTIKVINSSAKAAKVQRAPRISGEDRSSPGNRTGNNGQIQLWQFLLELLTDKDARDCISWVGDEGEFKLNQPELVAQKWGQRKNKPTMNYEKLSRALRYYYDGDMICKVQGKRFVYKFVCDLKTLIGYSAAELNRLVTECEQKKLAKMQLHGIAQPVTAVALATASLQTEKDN
# Outline: as §1
# [4] = molecular target: T4, ERG (Homo sapiens, UniProt P11308 1-479); details: protein: recombinant; tags: N-terminal GST; dsDNA, one strand shown
# T4 sequence: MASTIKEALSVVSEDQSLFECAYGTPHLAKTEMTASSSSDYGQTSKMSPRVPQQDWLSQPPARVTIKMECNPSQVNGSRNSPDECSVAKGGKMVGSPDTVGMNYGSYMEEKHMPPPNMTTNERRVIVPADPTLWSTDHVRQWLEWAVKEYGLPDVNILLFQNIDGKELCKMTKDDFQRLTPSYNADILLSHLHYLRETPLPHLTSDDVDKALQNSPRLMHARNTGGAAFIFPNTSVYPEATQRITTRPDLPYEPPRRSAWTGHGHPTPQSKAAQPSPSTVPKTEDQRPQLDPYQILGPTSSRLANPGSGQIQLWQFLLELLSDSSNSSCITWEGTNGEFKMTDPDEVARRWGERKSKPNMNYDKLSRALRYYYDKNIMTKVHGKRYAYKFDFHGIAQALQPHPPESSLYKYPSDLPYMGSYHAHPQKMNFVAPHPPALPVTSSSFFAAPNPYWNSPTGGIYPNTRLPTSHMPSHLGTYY
# Outline: as §1
# [5] = molecular target: ELF1 (Homo sapiens, UniProt P32519 1-619); details: protein: recombinant; tags: N-terminal GST; dsDNA, one strand shown
# Sequence of ELF1 (P32519 whole entry): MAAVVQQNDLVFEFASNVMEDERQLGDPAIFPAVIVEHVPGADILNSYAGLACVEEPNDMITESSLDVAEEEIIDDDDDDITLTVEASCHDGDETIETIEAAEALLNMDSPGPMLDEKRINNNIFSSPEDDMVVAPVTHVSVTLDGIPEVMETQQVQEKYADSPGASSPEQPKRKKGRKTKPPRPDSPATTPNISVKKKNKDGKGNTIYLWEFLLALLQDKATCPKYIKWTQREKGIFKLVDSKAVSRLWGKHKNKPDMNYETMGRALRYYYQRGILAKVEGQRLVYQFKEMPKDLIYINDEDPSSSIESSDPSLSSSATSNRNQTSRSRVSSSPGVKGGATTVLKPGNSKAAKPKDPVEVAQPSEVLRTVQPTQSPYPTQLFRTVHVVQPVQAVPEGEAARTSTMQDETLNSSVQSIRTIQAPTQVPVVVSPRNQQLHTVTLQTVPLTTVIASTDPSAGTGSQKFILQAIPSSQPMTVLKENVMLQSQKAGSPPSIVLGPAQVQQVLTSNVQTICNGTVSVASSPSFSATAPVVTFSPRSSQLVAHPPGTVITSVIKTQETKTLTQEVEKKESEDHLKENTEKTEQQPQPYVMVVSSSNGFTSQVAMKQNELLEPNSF
# Outline: as §1
# [6] = molecular target: T5, EHF (Homo sapiens, UniProt Q9NZC4 1-300); details: protein: recombinant; tags: N-terminal GST; dsDNA, one strand shown
# T5 sequence: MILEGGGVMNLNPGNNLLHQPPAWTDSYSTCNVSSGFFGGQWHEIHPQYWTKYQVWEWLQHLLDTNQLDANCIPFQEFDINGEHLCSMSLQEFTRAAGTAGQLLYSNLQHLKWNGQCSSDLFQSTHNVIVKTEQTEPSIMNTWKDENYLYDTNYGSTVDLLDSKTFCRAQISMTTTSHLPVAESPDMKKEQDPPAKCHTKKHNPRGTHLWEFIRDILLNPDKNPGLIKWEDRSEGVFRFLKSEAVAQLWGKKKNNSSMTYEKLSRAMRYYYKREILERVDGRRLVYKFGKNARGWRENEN
# Outline: as §1
# [7] = molecular target: SPI1 (Homo sapiens, UniProt P17947 1-270); details: protein: recombinant; tags: N-terminal GST; dsDNA, one strand shown
# Outline: as §1
# [8] = molecular target: SPIB (Homo sapiens, UniProt Q01892 1-262); details: protein: recombinant; tags: N-terminal GST; dsDNA, one strand shown
# Sequence of SPIB (Q01892 whole entry): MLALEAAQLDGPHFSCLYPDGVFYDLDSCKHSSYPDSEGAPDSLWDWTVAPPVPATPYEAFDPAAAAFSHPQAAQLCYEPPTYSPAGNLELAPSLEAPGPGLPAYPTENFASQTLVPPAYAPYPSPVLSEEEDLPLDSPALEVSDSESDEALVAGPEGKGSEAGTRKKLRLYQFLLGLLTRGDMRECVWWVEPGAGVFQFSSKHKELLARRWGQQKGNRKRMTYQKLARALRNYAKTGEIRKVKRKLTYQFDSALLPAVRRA
# Outline: as §1
# [9] = molecular target: T6, ELK3 (Homo sapiens, UniProt P41970 1-407); details: protein: recombinant; tags: N-terminal GST; dsDNA, one strand shown
# T6 sequence: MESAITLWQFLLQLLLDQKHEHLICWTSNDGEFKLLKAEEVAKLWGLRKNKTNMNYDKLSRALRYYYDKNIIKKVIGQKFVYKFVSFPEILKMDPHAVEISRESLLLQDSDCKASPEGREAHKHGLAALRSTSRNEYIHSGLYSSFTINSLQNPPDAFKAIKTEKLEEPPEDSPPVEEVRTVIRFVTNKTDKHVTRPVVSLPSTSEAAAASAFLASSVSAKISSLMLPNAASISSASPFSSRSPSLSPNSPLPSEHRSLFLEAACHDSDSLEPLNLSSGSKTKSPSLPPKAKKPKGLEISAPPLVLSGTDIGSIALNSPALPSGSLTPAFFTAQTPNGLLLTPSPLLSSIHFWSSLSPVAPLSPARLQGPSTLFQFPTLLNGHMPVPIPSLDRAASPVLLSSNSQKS
# Outline: as §1
# [10] = molecular target: T7, FEV (Homo sapiens, UniProt Q99581 1-238); details: protein: recombinant; tags: N-terminal GST; dsDNA, one strand shown
# T7 sequence: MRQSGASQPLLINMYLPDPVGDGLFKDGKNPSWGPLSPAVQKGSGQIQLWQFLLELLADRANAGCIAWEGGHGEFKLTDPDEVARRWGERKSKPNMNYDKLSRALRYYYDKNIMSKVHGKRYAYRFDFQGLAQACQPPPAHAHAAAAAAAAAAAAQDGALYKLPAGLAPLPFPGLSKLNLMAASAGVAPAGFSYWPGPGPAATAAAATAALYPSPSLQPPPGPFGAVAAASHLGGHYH
# Outline: as §1
# [11] = molecular target: ETV5 (Homo sapiens, UniProt P41161 1-510); details: protein: recombinant; tags: N-terminal GST; dsDNA, one strand shown
# Sequence of ETV5 (P41161 whole entry): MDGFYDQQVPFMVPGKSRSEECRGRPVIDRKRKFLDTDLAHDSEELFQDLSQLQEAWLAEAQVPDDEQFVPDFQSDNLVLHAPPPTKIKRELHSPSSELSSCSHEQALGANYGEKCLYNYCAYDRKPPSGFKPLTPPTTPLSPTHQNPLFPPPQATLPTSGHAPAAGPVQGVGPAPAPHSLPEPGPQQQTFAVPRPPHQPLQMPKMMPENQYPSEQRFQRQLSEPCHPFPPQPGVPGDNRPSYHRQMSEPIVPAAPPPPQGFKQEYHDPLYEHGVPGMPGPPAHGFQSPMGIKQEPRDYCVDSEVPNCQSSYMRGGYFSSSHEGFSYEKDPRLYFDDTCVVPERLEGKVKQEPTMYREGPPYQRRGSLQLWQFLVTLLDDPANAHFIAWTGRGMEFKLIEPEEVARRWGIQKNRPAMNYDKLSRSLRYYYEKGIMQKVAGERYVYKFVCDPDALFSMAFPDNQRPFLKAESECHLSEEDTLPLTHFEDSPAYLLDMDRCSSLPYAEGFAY
# Outline: as §1
# [12] = molecular target: HSF1 (Homo sapiens, UniProt Q00613 1-529); details: protein: recombinant; tags: N-terminal GST; chain copies: 3; dsDNA, one strand shown
# Sequence of HSF1 (Q00613 whole entry): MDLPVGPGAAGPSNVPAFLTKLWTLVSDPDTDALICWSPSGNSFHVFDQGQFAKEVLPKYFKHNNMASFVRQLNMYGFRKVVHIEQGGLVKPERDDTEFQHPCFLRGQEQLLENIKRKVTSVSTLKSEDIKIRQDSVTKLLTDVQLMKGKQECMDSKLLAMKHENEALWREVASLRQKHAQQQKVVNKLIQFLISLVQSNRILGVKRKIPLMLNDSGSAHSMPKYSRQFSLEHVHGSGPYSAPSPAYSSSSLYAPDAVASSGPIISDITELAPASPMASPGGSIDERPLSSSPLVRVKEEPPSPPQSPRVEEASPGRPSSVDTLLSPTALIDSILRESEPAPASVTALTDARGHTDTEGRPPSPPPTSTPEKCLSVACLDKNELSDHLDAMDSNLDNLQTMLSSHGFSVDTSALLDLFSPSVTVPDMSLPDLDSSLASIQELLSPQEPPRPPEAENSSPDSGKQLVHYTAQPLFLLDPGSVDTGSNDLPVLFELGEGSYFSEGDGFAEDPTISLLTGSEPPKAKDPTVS
# Outline: as §1
# [13] = molecular target: T8, SPIC (Homo sapiens, UniProt Q8N5J4 1-248); details: protein: recombinant; tags: N-terminal GST; dsDNA, one strand shown
# T8 sequence: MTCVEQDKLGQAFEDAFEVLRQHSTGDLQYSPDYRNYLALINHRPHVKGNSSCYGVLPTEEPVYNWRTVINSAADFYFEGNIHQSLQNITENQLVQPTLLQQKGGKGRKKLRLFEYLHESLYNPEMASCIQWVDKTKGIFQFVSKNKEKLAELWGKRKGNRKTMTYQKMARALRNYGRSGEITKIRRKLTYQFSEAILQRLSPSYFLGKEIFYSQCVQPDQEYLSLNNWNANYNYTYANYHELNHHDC
# Outline: as §1
# [14] = molecular target: ELF4 (Homo sapiens, UniProt Q99607 1-663); details: protein: recombinant; tags: N-terminal GST; dsDNA, one strand shown
# Sequence of ELF4 (Q99607 whole entry): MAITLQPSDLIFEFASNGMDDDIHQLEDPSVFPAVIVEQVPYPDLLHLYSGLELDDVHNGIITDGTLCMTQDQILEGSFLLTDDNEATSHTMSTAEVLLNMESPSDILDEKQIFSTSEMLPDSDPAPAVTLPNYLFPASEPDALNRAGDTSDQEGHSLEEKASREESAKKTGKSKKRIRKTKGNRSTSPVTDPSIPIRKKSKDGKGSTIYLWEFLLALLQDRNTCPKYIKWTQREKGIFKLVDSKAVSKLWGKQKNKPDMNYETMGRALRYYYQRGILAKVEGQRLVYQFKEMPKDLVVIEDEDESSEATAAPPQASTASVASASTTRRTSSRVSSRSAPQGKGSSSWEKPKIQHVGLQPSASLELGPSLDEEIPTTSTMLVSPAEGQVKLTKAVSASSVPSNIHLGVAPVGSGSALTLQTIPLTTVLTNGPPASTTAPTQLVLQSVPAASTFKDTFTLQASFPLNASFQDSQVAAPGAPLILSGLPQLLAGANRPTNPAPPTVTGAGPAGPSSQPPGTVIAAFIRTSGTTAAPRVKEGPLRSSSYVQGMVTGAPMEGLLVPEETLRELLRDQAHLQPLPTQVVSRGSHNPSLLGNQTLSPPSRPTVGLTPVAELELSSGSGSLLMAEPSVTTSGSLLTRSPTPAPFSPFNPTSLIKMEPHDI
# Outline: as §1
# [15] = molecular target: T9, ELK4 (Homo sapiens, UniProt P28324-2 1-405); details: protein: recombinant; tags: N-terminal GST; dsDNA, one strand shown
# T9 sequence: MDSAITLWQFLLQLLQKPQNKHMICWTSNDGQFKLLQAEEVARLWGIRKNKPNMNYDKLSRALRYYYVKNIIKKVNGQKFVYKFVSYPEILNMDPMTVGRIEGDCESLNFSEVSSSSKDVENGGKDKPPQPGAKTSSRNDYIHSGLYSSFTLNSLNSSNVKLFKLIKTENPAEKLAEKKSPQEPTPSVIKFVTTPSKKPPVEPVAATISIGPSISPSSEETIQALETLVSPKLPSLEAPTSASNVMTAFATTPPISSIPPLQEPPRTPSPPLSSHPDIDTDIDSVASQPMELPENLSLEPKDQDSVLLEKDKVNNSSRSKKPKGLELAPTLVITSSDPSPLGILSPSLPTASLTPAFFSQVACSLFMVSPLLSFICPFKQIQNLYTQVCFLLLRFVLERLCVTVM
# Outline: as §1
# [16] = molecular target: T10, ETV2 (Homo sapiens, UniProt O00321 1-342); details: protein: recombinant; tags: N-terminal GST; dsDNA, one strand shown
# T10 sequence: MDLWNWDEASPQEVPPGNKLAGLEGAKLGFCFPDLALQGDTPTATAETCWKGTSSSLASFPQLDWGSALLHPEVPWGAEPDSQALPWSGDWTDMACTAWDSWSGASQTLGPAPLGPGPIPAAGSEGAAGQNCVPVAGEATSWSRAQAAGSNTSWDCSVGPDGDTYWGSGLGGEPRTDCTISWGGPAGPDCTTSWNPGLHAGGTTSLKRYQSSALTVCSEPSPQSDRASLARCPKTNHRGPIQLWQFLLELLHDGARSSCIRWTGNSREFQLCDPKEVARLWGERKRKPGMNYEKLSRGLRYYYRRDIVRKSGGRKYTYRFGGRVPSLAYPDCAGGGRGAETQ
# Outline: as §1
# [17] = molecular target: T11, ELF3 (Homo sapiens, UniProt P78545 1-371); details: protein: recombinant; tags: N-terminal GST; dsDNA, one strand shown
# T11 sequence: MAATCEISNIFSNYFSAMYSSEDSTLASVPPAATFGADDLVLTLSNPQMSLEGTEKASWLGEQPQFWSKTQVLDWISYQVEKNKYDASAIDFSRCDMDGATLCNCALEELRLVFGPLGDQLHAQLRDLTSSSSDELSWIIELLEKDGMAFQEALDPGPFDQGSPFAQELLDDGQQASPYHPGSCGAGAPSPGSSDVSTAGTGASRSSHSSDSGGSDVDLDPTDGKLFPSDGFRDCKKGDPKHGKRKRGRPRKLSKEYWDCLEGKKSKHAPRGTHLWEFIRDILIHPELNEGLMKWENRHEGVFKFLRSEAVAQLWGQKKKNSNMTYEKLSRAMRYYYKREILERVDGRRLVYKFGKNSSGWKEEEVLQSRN
# Outline: as §1
# [18] = molecular target: CRX (Homo sapiens, UniProt O43186 1-299); details: protein: recombinant; tags: N-terminal GST; dsDNA, one strand shown
# Sequence of CRX (O43186 whole entry): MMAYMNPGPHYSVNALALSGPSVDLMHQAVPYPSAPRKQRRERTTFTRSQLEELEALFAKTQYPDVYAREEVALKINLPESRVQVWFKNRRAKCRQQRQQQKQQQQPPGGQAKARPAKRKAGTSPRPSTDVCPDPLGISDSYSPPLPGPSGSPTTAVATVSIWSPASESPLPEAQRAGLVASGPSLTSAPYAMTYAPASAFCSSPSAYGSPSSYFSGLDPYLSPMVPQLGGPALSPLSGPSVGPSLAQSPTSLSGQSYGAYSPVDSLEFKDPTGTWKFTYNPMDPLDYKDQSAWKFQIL
# Outline: as §1
# [19] = molecular target: ETV1 (Homo sapiens, UniProt P50549 1-477); details: protein: recombinant; tags: N-terminal GST; dsDNA, one strand shown
# Sequence of ETV1 (P50549 whole entry): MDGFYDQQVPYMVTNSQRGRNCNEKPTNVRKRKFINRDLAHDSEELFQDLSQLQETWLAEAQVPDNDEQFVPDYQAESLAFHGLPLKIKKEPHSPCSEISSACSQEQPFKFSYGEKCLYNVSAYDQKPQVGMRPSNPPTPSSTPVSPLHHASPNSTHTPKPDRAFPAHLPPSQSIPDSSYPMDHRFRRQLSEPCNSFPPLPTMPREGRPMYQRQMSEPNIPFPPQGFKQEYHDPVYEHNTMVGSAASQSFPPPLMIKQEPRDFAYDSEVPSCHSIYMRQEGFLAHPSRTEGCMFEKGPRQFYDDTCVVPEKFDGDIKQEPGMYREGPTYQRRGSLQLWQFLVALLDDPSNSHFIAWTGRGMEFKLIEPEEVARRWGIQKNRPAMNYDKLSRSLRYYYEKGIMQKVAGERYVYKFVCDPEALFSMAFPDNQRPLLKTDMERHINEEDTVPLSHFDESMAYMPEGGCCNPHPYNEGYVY
# Outline: as §1
sequence,measurement,setting,value
ACCTAA,binding signal,[1],"1.19 fold enrichment (6-mer frequency, TF over GST control)"
same,binding signal,[2],"1.08 fold enrichment (6-mer frequency, TF over GST control)"
same,binding signal,[3],"1.17 fold enrichment (6-mer frequency, TF over GST control)"
same,binding signal,[4],"1.13 fold enrichment (6-mer frequency, TF over GST control)"
same,binding signal,[5],"1.18 fold enrichment (6-mer frequency, TF over GST control)"
same,binding signal,[6],"1.12 fold enrichment (6-mer frequency, TF over GST control)"
same,binding signal,[7],"1.2 fold enrichment (6-mer frequency, TF over GST control)"
same,binding signal,[8],"1.19 fold enrichment (6-mer frequency, TF over GST control)"
same,binding signal,[9],"1.2 fold enrichment (6-mer frequency, TF over GST control)"
same,binding signal,[10],"1.12 fold enrichment (6-mer frequency, TF over GST control)"
same,binding signal,[11],"1.22 fold enrichment (6-mer frequency, TF over GST control)"
same,binding signal,[12],"1.21 fold enrichment (6-mer frequency, TF over GST control)"
same,binding signal,[13],"1.21 fold enrichment (6-mer frequency, TF over GST control)"
same,binding signal,[14],"1.27 fold enrichment (6-mer frequency, TF over GST control)"
same,binding signal,[15],"1.13 fold enrichment (6-mer frequency, TF over GST control)"
same,binding signal,[16],"1.17 fold enrichment (6-mer frequency, TF over GST control)"
same,binding signal,[17],"1.2 fold enrichment (6-mer frequency, TF over GST control)"
same,binding signal,[18],"1.57 fold enrichment (6-mer frequency, TF over GST control)"
same,binding signal,[19],"1.18 fold enrichment (6-mer frequency, TF over GST control)"

# Reference: paper PMC7862700, “An all-to-all approach to the identification of sequence-specific readers for epigenetic DNA modifications on cytosine”
